According to PubChem BioAssay AID1008 (NMMLSC, 2008):
The whole screen tested about 190,000 compounds, of which about 240 (0.13%) were called active. The list comes from a sample in which actives are over-represented; it also holds similar structures and randomly drawn compounds. A number with no mark means an inactive call. No stated cut-off is given here; in the data, active means inhibition above about 40%.

biological target: Bcl-2-related protein A1 (Homo sapiens) (UniProt Q16548); test: Bfl-1/Bim complex disruptors – biochemical, multiplexed, bead-based flow cytometry, primary screen (AID 1008); conditions: Bim-Bfl-1 binding inhibition, at 10 µM, active compounds read high;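 further: 0% = wells without compound plus tracer and 100% = blocker peptide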
Sequence (Q16548 whole entry, looked up): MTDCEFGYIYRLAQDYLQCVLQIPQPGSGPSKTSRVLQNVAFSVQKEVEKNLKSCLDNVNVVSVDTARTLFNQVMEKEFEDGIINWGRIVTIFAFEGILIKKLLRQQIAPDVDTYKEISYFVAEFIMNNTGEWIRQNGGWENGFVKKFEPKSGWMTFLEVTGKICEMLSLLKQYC

Row | SMILES | inhibition
1 | Cc1cccc(-n2c(O)c(/C=N/N3CCOCC3)c(=O)[nH]c2=S)c1 | 41% (active)
2 | C=CCn1c(O)c(/C=N/N2CCOCC2)c(=O)[nH]c1=S | 3%
3 | CCOC(=O)C1(Cc2ccc(Cl)cc2)CCN(C(C)CCn2cccn2)CC1 (stereo not given) | 0%
4 | N#Cc1ccc(Cn2cc(C(=O)c3ccco3)c3ccccc32)cc1 | -4%
5 | O=c1[nH]c(=S)n(C2CC2)c(O)c1/C=N/N1CCOCC1 | -14%
